Assay outcomes deposited in PubChem BioAssay by National Center for Advancing Translational Sciences (NCATS).
HT1080 IDH1KD tx: kills HT-1080 cells with IDH1 knockdown; AID 686971; 2% of 360,000 active; HT-1080 IDH1 knockdown viability, ATP luminescence, 48 h; Potency, µM (doses to about 46.1 µM), without a hit: top-dose activity, negative = toxicity, most hits filed as cytotoxic;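 also: 0% = DMSO wells and -100% = cell-free medium wells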
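After a 2 h attachment period, IDH1KD HT-1080 cells took pin-transferred compound for 48 h at 37 °C; ATP-based luminescence after 10 min room-temperature reagent incubation reported viability.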
HT1080NT lethal: kills 2HG-producing HT-1080-NT fibrosarcoma cells. HT-1080-NT fibrosarcoma viability, CellTiter-Glo ATP luminescence, 48 h. Potency, µM (highest dose often 46.1 µM), for the others: top-dose activity, negative = less viability, hits mostly cytotoxic. 1.6% of 360,000 active;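 also: NT is the 2HG producing partner of a matched IDH1 knockdown line; 0% = DMSO-treated cells and -100% = media-only wells without cells; nearly all actives have a fitted effect of over 55% in size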
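Toxicity toward the 2HG-producing NT line was scored as %Activity, normalised to DMSO and no-cell wells, from CellTiter-Glo luminescence after 48 hours' treatment.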
TDP1 cell noCPT: qHTS for Inhibitors of human tyrosyl-DNA phosphodiesterase 1 (TDP1): qHTS in cells in absence of CPT; AID 686978, 2013; DT40 Tdp1-/- hTDP1 cells, no CPT, ATP luminescence, 48 h; 15% of 420,000 active; Potency, µM (highest dose often 46.2 µM), for inactives: at the top dose activity change, negative = growth inhibition, hits mostly inhibitors; also: nearly all actives have a fitted effect of over 55% in size
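Seeded 400 DT40-hTDP1 cells/well (vehicle DMSO, no 20 nM CPT); pinned compounds; ≥48 hr at 37 °C; CellTiter-Glo luminescence as viability measure.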
TDP1 cell CPT: growth inhibition of DT40 Tdp1-/-;hTDP1 cells with camptothecin (screen for TDP1 inhibitors); chicken DT40 Tdp1-/-;hTDP1 cells + 20 nM CPT, ATP luminescence, 48 h; Potency, µM (highest dose often 46.2 µM), for the others: at the highest dose activity change, negative = growth inhibition, hits mostly inhibitors; 12% of 420,000 active; also: nearly all actives have a fitted effect of over 55% in size
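Chicken DT40 Tdp1-/- cells stably complemented with human TDP1 were seeded at 400 cells/well in medium containing 20 nM camptothecin, exposed to pin-transferred compounds, and grown at 37 °C for at least 48 hr. Viability was read as ATP luminescence.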
KB-3-1 cytotox: KB-3-1 parental cell cytotoxicity | KB-3-1 viability, CellTiter-Glo ATP luminescence, 72 h | Potency, µM (titrated, usually from 46.1 µM), most hits filed as cytotoxic | 1.4% of 400,000 active | AID 1347075; also: nearly all actives have a fitted effect of over 60% in size
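Here the drug-naive KB-3-1 line serves as comparator for MDR sub-line selectivity; cells received compound titrations, 72 h at 37 °C, then CellTiter-Glo readout.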
KB-V1 cytotox: KB-V1 MDR subline cytotoxicity; Potency, µM (series often up to 46.1 µM), most hits filed as cytotoxic; 3.4% of 400,000 active; KB-V1 MDR cells viability, CellTiter-Glo, 72 h; AID 1347076; also: nearly all actives have a fitted effect of over 60% in size
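In this primary screen, KB-V1 cells overexpressing P-gp are incubated with library compounds (lowest to highest concentration) for 72 h at 37 degrees C before a luminescent ATP viability read.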
* hit, by the source's call; i = inactive; ? = inconclusive; . = no result shown. Shown are actives, neighbours in structure and some others; about 19% of the full set was active somewhere. Calls follow the shape of the dose curve; as a rule, active = well fitted curve in the direction sought with a large enough effect; inconclusive = small, poorly fitted or top-dose-only effect, or another doubt; inactive = no such curve, though single readings can be large; an effect the other way counts as inactive or inconclusive. Unless noted, % is scaled to controls: 0 for no effect and ±100 for the full control effect; potency is read from the fitted curve at half-maximal effect.

SMILES | HT1080 IDH1KD tx | HT1080NT lethal | TDP1 cell noCPT | TDP1 cell CPT | KB-3-1 cytotox | KB-V1 cytotox
O=C(CSc1nc(-c2ccccc2)no1)N1CCCCC1 | . | . | 3.66µM* | ? | i | i
COc1cc(Br)cc(/C=C/c2ccc3cccc(O)c3n2)c1OC | -0.3% | 3.7% | ? | ? | i | i
CCCCN(CC)CCNC(=O)CN1C(=O)COc2ccc(S(=O)(=O)N3CCOCC3)cc21 | . | . | 9.8% | 8.9% | i | ?
CCCC[C@@H]1C[C@H]1[C@@H](NC(=O)c1cccs1)c1ccc(Cl)cc1 | ? | ? | 14.6µM* | 29.1µM* | ? | ?
Cc1cc(C)cc(C(=O)Nc2ccc(-c3cn4cccnc4n3)cc2)c1 | . | . | 9.2µM* | ? | i | i
CCN(CC)c1ccc(NC(=O)c2cnn(-c3ccccc3)c2-n2cccc2)c(C)c1 | . | . | 10.3µM* | 14.6µM* | ? | i
CC(C)(C)OC(=O)N1CCN(c2ccc(NC(=O)c3ccco3)cc2)CC1 | 10.4% | 5.6% | 16.4µM* | 18.4µM* | i | ?
CN1N=C(/C=C/c2ccccc2)CCC1=O | -4.4% | -24.9% | -27.1% | 0.9% | i | i
CN(C)c1ccc(CN(CC2CCCO2)C(=O)c2cc3ccccc3o2)cc1 (configuration not stated) | 0.5% | -2.4% | ? | 18.4µM* | i | i
COC(=O)c1c(C)oc2ccc(N(C(=O)c3ccncc3)S(=O)(=O)c3ccc(C)cc3)cc12 | 2.59µM* | 2.59µM* | 2.06µM* | 3.66µM* | 5.17µM* | 1.64µM*
Cn1c(=O)c2c(ncn2CCC(=O)N/N=C/c2cccnc2)n(C)c1=O | -2.3% | -0.3% | -1.9% | -7.4% | i | i
CCc1ccccc1NC(=O)c1cccc(NC(=O)/C=C/c2ccco2)c1 | -7.9% | 0.0% | 20.6µM* | 18.4µM* | i | ?
CCOc1ccc(NC(=O)CCNS(=O)(=O)c2ccc3c(c2)CC(C)N3C(C)=O)cc1 (configuration not stated) | 9.2% | -2.3% | 23.1µM* | 14.6µM* | i | ?
O=C(CCN1CCN(c2ccccc2F)CC1)Nc1cccc(F)c1 | -1.9% | 4.8% | ? | ? | ? | i
CCOC(=O)c1ccc(S(=O)(=O)N2CCC(C(=O)NCC3COc4ccccc4O3)CC2)cc1 (configuration not stated) | -2.8% | -7.1% | 23.1µM* | 20.6µM* | i | i
CN(C)S(=O)(=O)c1cccc(C(=O)C2=C3SC=C(c4ccccc4)N3CC2)c1 | -17.7% | -14.1% | 23.1µM* | ? | i | ?
COc1ccccc1OCCNC(=O)c1cccc(S(=O)(=O)N2CCN(Cc3ccccc3)CC2)c1 | -12.3% | -11.7% | ? | 18.4µM* | i | i
Cc1cc2c(cc1S(=O)(=O)N(CCN(C)C)Cc1ccccc1)OCC(=O)N2 | . | . | ? | 13µM* | i | i
COc1ccccc1Cc1nc2ccccc2nc1SCC(=O)Nc1cccc(Cl)c1C | . | . | 0.6% | 19.6% | . | .
Cc1ccc(S(=O)(=O)N2[C@@H](CO)CO[C@H]2CC(=O)c2cccc3ccccc23)cc1 | 1.0% | -0.5% | ? | ? | i | i
COc1ccc2[nH]c(C)c(CCNC(=S)Nc3ccc(C)cc3)c2c1 | -3.0% | 0.8% | ? | 18.4µM* | i | i
CCCOc1ccc(C(=O)NNC(=S)NC(=O)c2ccccc2[N+](=O)[O-])cc1 | ? | -25.8% | 10.3µM* | 10.3µM* | ? | ?
Cc1ccc(-n2ncc3c2CCCC3NC(=O)c2ocnc2C)cc1C (configuration not stated) | -19.6% | ? | 7.31µM* | 10.3µM* | . | .
Cc1ccc(C2N3CC4(C)CN2CC(c2ccccc2)(C3)C4=O)cc1 (configuration not stated) | . | . | ? | ? | i | i
Cc1cccc(C)c1-n1nnnc1C1(C)CCC(=O)N1CC1CCCCC1 (configuration not stated) | -12.5% | -0.2% | ? | ? | i | ?
SMILES | HT1080 IDH1KD tx | HT1080NT lethal | TDP1 cell noCPT | TDP1 cell CPT | KB-3-1 cytotox | KB-V1 cytotox
Cc1ccccc1OCC(=O)NCC(=O)OCC(=O)c1ccc(Br)cc1 | . | . | 1.8% | 6.4% | i | i
COc1ccc(C2=NS(=O)(=O)N(C)C(C(=O)NC3CCCCC3)=C2)cc1OC | 7.9% | 1.7% | 18.4µM* | 9.2µM* | i | i
Cc1ccc(C)c(NC(=S)N2CCC(C(=O)c3ccc(F)cc3)CC2)c1 | 3.0% | -1.2% | -26.7% | -1.3% | i | i
COc1ccc(S(=O)(=O)N(C)C[C@H]2Oc3ccc(NC(=O)Cc4cn(C)c5ccccc45)cc3C(=O)N([C@@H](C)CO)C[C@@H]2C)cc1 | -12.5% | -7.4% | 14.6µM* | ? | i | ?
COc1ccc(C(=O)NCC(O)CN2CCOCC2)cc1[N+](=O)[O-] (configuration not stated) | 5.1% | -8.7% | -7.2% | -4.9% | i | i
O=C(NCc1cccc(Cl)c1)c1cnc(N2CCCCC2)c2ccccc12 | . | . | 25.9µM* | 16.4µM* | i | i
CC(C(=O)N1CCCCC1)N(C)CC(=O)Nc1ccc(F)c(F)c1F (configuration not stated) | 9.1% | 2.3% | 4.7% | -3.3% | i | i
CNc1ncnc2c1ncn2[C@@H]1O[C@H](CO)[C@@H](O)[C@H]1O | 12.2% | 14.2% | -22.6% | ? | i | i
Nc1nc(Nc2cccc(F)c2)nc(NCc2ccco2)c1[N+](=O)[O-] | 25.9µM* | 9.2µM* | ? | -78.6% | ? | ?
COc1ccc(N2CCN(C(=O)c3ccc(-c4nc5ccccc5s4)o3)CC2)cc1 | -2.4% | -2.8% | 11.6µM* | 16.4µM* | i | i
O=C(NCc1ccc(F)cc1)c1cc(C2CCCCN2C(=O)c2ccccc2)on1 (configuration not stated) | -2.5% | -18.8% | ? | ? | i | i
COc1ccc(N(C(=O)c2cccc(C)c2)S(=O)(=O)c2ccc(C)cc2)cc1 | . | . | ? | 18.4µM* | ? | i
CCn1cc(C(=O)N2CCN(c3cccc(Cl)c3)CC2)c(=O)c2cc(S(=O)(=O)N3CCOCC3)ccc21 | . | . | -18.0% | 12.2% | i | i
Cc1nn(C)c(C)c1CN(Cc1nc(-c2ccc(F)cc2F)oc1C)C1CC1 | -16.0% | -1.9% | ? | ? | i | ?
Cc1cc(NC(=S)N(CCN2CCOCC2)Cc2ccccc2F)ccc1Cl | 0.5% | -18.3% | 18.4µM* | ? | i | ?
